# In the supplement of paper PMC10498489:
# Among all 2,300 compounds or so, about 330 (14%) showed activity. Only a sample is shown. Values without a mark were called inactive.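 How the source made its calls: active = median modified Z-score above 1.96; inactive = 1.96 or below.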
# Test system: HepG2 Srxn1-GFP reporter cells (+30 nM CDDO-Me)
# Assay: Srxn1-GFP intensity median modified Z-score relative to plate median; higher = stronger NRF2 / oxidative stress reporter activation, active = hit call of the paper
# Conditions: 10 µM; exposure time: 24h
# How it was run: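 HepG2 Srxn1-GFP BAC reporter cells (20,000 per well, 96-well plates) were co-exposed to an NRF2 activator at 30 nM and compound at 10 μM (≤0.1% DMSO) for 24 h in three replicate plates. After formaldehyde fixation and Hoechst staining, confocal images were analysed per cell for cytoplasmic GFP, excluding images with under 100 cells. The value is the median over replicates of the per-plate modified Z-score of GFP intensity. Scaling used 1.4826 × median absolute deviation.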
row,Compound,Srxn1-GFP intensity median modified Z-score
1,CN(C)CCC=C1c2ccccc2CCc2ccccc21 [euspeclibcmpd21],0.287
2,O=C(O)C1CSCN1 (centres undefined) [euspeclibcmpd1135],-0.116
3,CC(C)CCCC(C)C1CCC2C3CC[C@H]4CC(=O)CC[C@]4(C)C3CC[C@]12C (some centres undefined) [euspeclibcmpd1405],-0.338
4,CCCc1nc(C)c2c(=O)[nH]c(-c3cc(S(=O)(=O)N4CCN(CC)CC4)ccc3OCC)nn12 [euspeclibcmpd760],-0.393
5,COC(=O)C1=C(C)N=C(C)C(C(=O)OCCN2CCN(C(c3ccccc3)c3ccccc3)CC2)C1c1cccc([N+](=O)[O-])c1 (centres undefined) [euspeclibcmpd869],5.13 (active)
6,C[C@]12C=CC(=O)CC1=CCC1C2C(=O)C[C@@]2(C)C1CC[C@]2(O)C(=O)CO (stereo partly drawn) [euspeclibcmpd243],-0.188
7,C[N+](C)(CCOc1ccccc1)Cc1ccccc1 [euspeclibcmpd868],2.62 (active)
8,COc1ccc2cc3[n+](cc2c1OC)CCc1cc2c(cc1-3)OCO2 [euspeclibcmpd1051],6.03 (active)
9,COc1cc(-c2coc3cc(OC)c(OC)c(OC)c3c2=O)cc(OC)c1OC [euspeclibcmpd1402],-0.364
10,CC(C)(O)CC[C@@H](O)[C@](C)(O)[C@@H]1CC[C@@]2(O)C3=C(CC[C@]12C)[C@@]1(C)C[C@H](O)[C@H](O)CC1C(=O)C3 (some centres undefined) [euspeclibcmpd1686],0.91
11,CCN(CCCc1ccccc1)CCCc1ccccc1 [euspeclibcmpd16],0.166
12,CC(=O)Oc1c(C)cccc1C(=O)O [euspeclibcmpd1264],-0.393
13,CC(C)N1CCN(c2ccc(OC[C@H]3CO[C@](Cn4cncn4)(c4ccc(Cl)cc4Cl)O3)cc2)CC1 [euspeclibcmpd617],1.6
14,CCCCCCCCCCCCCCCC(=O)OCC(O)CO (centres undefined) [euspeclibcmpd1622],-0.224
15,CC(=O)O[C@@H]1C[C@@]23C[C@@]24CC[C@H](O[C@@H]2OC[C@@H](O)[C@H](O)[C@H]2O)C(C)(C)C4CCC3[C@]2(C)C[C@@H]3OC4(C[C@@H](C)[C@@H]3[C@@]12C)O[C@H](O)[C@]1(C)O[C@H]41 (some centres undefined) [euspeclibcmpd2415],0.583
16,CCCNCCCCCC[N+](C)(C)C [euspeclibcmpd616],1.43
17,CCCCCCCCCCCCCCCC(=O)OCC(O)c1oc(O)c(O)c1O (centres undefined) [euspeclibcmpd862],-0.777
18,CC(=O)c1ccc(O[C@@H]2O[C@H](CO)[C@H](O)[C@H](O)[C@H]2O)cc1,1.43
19,CCOC(=O)C(CCc1ccccc1)NC1CCc2ccccc2N(CC(=O)O)C1=O (centres undefined) [euspeclibcmpd912],3.02 (active)
20,COC(=O)C1=C(C)N=C(C)C(C(=O)OCCN(C)Cc2ccccc2)C1c1cccc([N+](=O)[O-])c1 (centres undefined) [euspeclibcmpd393],-0.375
21,CN1CC(=O)N2C(Cc3c([nH]c4ccccc34)[C@H]2c2ccc3c(c2)OCO3)C1=O (some centres undefined) [euspeclibcmpd833],-0.451
22,Nc1ccc(S(=O)(=O)N=c2ccc(Cl)n[nH]2)cc1 [euspeclibcmpd398],-0.684

row,Compound,Srxn1-GFP intensity median modified Z-score
1,CCC[C@@H]1CC(C(=O)N[C@H]([C@H]2O[C@H](SC)[C@H](O)[C@@H](O)[C@H]2O)[C@H](C)O)N(C)C1 (some centres undefined) [euspeclibcmpd172],0.221
2,COc1ccc(O)c(C(=O)/C=C/c2ccc(F)cc2)c1,1.36
3,CC(C)(C)NC(=O)C1CCC2C3CCC4NC(=O)C=C[C@]4(C)C3CC[C@]12C (some centres undefined) [euspeclibcmpd849],-0.292
4,CCCc1nc2c(C)cc(-c3nc4ccccc4n3C)cc2n1Cc1ccc(-c2ccccc2C(=O)O)cc1 [euspeclibcmpd729],3.15 (active)
5,Clc1ccc(C(Cn2ccnc2)OCc2ccsc2Cl)c(Cl)c1 (centres undefined) [euspeclibcmpd1174],15.7 (active)
6,O=C(O)CCC(=O)Nc1ccc(S(=O)(=O)N=c2[nH]ccs2)cc1 [euspeclibcmpd428],0.358
7,OC[C@H]1O[C@H](O[C@H]2[C@H](O)[C@@H](O)[C@H](O)O[C@@H]2CO)[C@H](O)[C@@H](O)[C@@H]1O [euspeclibcmpd2088],-0.629
8,NC(Cc1cc(I)c(Oc2ccc(O)c(I)c2)c(I)c1)C(=O)O (centres undefined) [euspeclibcmpd346],-0.0135
9,c1ccc2[nH]c(-c3cscn3)nc2c1 [euspeclibcmpd291],-0.321
10,O=C(OOC(=O)c1ccccc1)c1ccccc1 [euspeclibcmpd511],-0.314
11,Cn1c(SC2CCCCC2=O)nnc1-c1cccc(Br)c1 (centres undefined),4.66 (active)
12,COc1cc(C=CC(=O)O)cc(OC)c1O [euspeclibcmpd1663],-0.0893
13,NCCc1c[nH]cn1 [euspeclibcmpd147],0.0512
14,C=C(C)c1cc(O)c(C)cc1O [euspeclibcmpd1354],6.7 (active)
15,O=C(C=Cc1ccc(O)c(O)c1)OC(Cc1ccc(O)c(O)c1)C(=O)O (stereo not drawn) [euspeclibcmpd2083],-0.529
16,COC1=C(C)C2CC(=O)O[C@@H]3C[C@H]4C(C)=CC(OC)C(=O)[C@]4(C)C(C1=O)[C@]23C (some centres undefined) [euspeclibcmpd1498],0.142
17,CN1N=C(C(=O)NC2(C)CCS(=O)(=O)C2)CCC1=O (centres undefined),1.37
18,COc1cc(O)c2c(=O)c(OC)c(-c3ccc(OC)c(OC)c3)oc2c1 [euspeclibcmpd1656],-0.275
19,COc1ccc(CCN(C)CCCC(C#N)(c2ccc(OC)c(OC)c2)C(C)C)cc1OC (centres undefined) [euspeclibcmpd958],5.38 (active)
20,CCOc1cc(CC(=O)N[C@@H](CC(C)C)c2ccccc2N2CCCCC2)ccc1C(=O)O [euspeclibcmpd908],0.187
21,CC(C)c1c(O)c(-c2cc3c(c(C(C)C)c2O)CCC2C(C)(C)CCC[C@]32C)cc2c1CCC1C(C)(C)CCC[C@]21C (some centres undefined) [euspeclibcmpd1653],-0.248
22,CC(=O)OCC(=O)[C@@]1(O)CCC2C3CC=C4CC(=O)C=CC4(C)C3[C@@H](O)C[C@@]21C (some centres undefined) [euspeclibcmpd242],-0.458

row,Compound,Srxn1-GFP intensity median modified Z-score
1,CC[C@]1(O)CC2CN(CCc3c([nH]c4ccccc34)[C@@](C(=O)OC)(c3cc4c(cc3OC)N(C)[C@H]3[C@@](O)(C(=O)OC)[C@H](OC(C)=O)[C@]5(CC)C=CCN6CC[C@]43[C@@H]65)C2)C1 (some centres undefined) [euspeclibcmpd320],25.8 (active)
2,O=c1cc(-c2ccccc2)oc2cc(O)ccc12 [euspeclibcmpd1489],-0.269
3,COc1cc(C(=O)NCc2ccc(OCCN(C)C)cc2)cc(OC)c1OC [euspeclibcmpd309],0.482
4,CC(=O)C1CCC2C3CC=C4CC(=O)CC[C@]4(C)C3CC[C@]12C (some centres undefined) [euspeclibcmpd251],2.27 (active)
5,CC(C)N=c1nccc[nH]1 [euspeclibcmpd1194],-0.779
6,Cc1cc(=N)c2ccccc2n1CCCCCCCCCCn1c(C)cc(=N)c2ccccc21 [euspeclibcmpd1012],10 (active)
7,COc1ccc(-c2coc3c4c(c(CC=C(C)C)c(O)c3c2=O)OC(C)(C)C=C4)cc1OC [euspeclibcmpd2204],-0.479
8,c1coc(CN=c2[nH]cnc3[nH]cnc23)c1 [euspeclibcmpd1534],0.144
9,Oc1c(Br)cc(Br)c2cccnc12 [euspeclibcmpd1032],4.39 (active)
10,O=C1CC(c2ccc(O)cc2)Oc2ccccc21 (centres undefined) [euspeclibcmpd2144],-0.183
11,N=c1[nH]c(=N)c2nc(-c3ccccc3)c(=N)[nH]c2[nH]1 [euspeclibcmpd304],-0.346
12,CC(=O)Oc1ccc2c(C)cc(=O)oc2c1 [euspeclibcmpd2400],-0.419
13,O=C(c1ccc(OCCN2CCCCC2)cc1)c1c(-c2ccc(O)cc2)sc2cc(O)ccc12 [euspeclibcmpd831],-0.702
14,O=C(/C=C/c1ccccc1)c1ccc(O[C@@H]2O[C@H](CO)[C@@H](O)[C@H](O)[C@H]2O)cc1O [euspeclibcmpd1690],-0.0185
15,CC1(C)O[C@@H]2CC3C4CC=C5CC(=O)C=C[C@]5(C)[C@@]4(F)[C@@H](O)C[C@]3(C)[C@]2(C(=O)CO)O1 (some centres undefined) [euspeclibcmpd303],-0.909
16,CC1=CC(=O)C2C(C)(C)CCC[C@]2(C)[C@@]1(O)CCc1ccoc1 (some centres undefined) [euspeclibcmpd1719],17.2 (active)
17,CC(=O)N=c1[nH]cc([N+](=O)[O-])s1 [euspeclibcmpd793],0.152
18,CCCCOC(=O)c1ccc(O)cc1 [euspeclibcmpd905],0.67
19,COc1ccc2c(=O)c(OC)c(-c3ccccc3)oc2c1 [euspeclibcmpd1977],0.483
20,NC(=O)NCCCC(N)C(=O)O (centres undefined) [euspeclibcmpd1533],-0.136
